This passage reports inhibition results from PubChem BioAssay AID524 (The Scripps Research Institute Molecular Screening Center, 2006).

Molecules are shown by their SMILES. Out of some 65,000 compounds screened, about 95 (0.1%) were called active. What follows is part of a selection rich in actives, with near analogues and random picks from the rest. A number with no mark means an inactive call.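 The calls were made as follows: active = inhibition above the screen-wide mean inhibition plus 3 SD (cut at about 21% in these data); inactive = the rest.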

The experiment addresses cAMP-dependent protein kinase catalytic subunit alpha (Homo sapiens) (UniProt P17612). As to the kind of experiment: inhibitors of human PKA kinase activity, primary screen, biochemical, ATP-depletion luminescence, Kemptide substrate (AID 524). To be noted: PKA Kemptide phosphorylation, Kinase-Glo ATP luminescence; at 6 µM; hits give high values.
Turning to `Cc1ccccc1C(=O)NCCN=C1NS(=O)(=O)c2ccccc21`, the inhibition is 11.6%.

Regarding `CCn1cc(C(=O)NCC2COc3ccccc3O2)c2cc(OC)c(OC)cc2c1=O` (stereo not drawn), the inhibition was 2.4%.

For `CN1CCCc2cc(C#N)c(=O)[nH]c21`, the inhibition is 11.8%.

For `COc1cc(C2C3C(=O)N(c4ccccc4)C(=O)C3ON2c2ccccc2)ccc1O` (stereo not drawn), the inhibition is 4.7%.

Turning to `Nc1nnc(SCCN2C(=O)c3ccccc3S2(=O)=O)s1`, the inhibition is 6.6%.

Take `COc1cc(-n2c(C)nc3cc(C(=O)NCc4ccco4)ccc32)cc(OC)c1OC`: the inhibition is 5.2%.

Take `O=C(CSc1nnc(-c2ccoc2)o1)N1CCOCC1`: the inhibition is -16.1%.

As for `COc1ccc(-c2cc3ccc(OCc4nn[nH]n4)cc3oc2=O)cc1`, the inhibition is 6.3%.

With `O=C(C1CCN(c2nnc(-n3cccc3)s2)CC1)N1CCc2ccccc2C1`, the inhibition is -3.8%.

Consider `COc1ccc2c(c1)OC(O)(C(F)(F)C(F)F)CC2=O` (stereo not drawn), for which the inhibition was 4.1%.

`Cc1ccc(S(=O)(=O)N2CCC(C(=O)N[C@@H](C)C(=O)NCc3ccccc3)CC2)cc1`: the inhibition was 1.2%.

Regarding `Cc1ccc2c(c1)sc1ncc(NC(=O)c3ccccc3)c(=O)n12`, the inhibition was -1.3%.

As for `O=C(O)COc1nsnc1N1CCOCC1`, the inhibition was -0.4%.

For the compound `CC(=O)c1cc2c(cc1N)OCO2`, the inhibition was 1.2%.

As to `CCOC(=O)N1CCN(CC(=O)c2c(C)[nH]c3ccccc23)CC1`, the inhibition is -3.4%.

Turning to `CCc1cc(Br)ccc1NC(=O)C1CCCO1` (stereo not drawn), the inhibition is 12.3%.

On to `O=C1NC(c2cc3c(cc2Cl)OCO3)Oc2ccccc21` (stereo not drawn), for which the inhibition is -12.4%.

For `CSc1ccc(NC(=O)N2CC(C)OC(C)C2)cc1` (stereo not drawn), the inhibition is 10.1%.

With `O=C1c2ccccc2C(Nc2ccc3c(c2)OCCO3)N1Cc1ccco1` (stereo not drawn), the inhibition is -9.3%.

As to `O=C(NCc1ccc(Cl)cc1)c1cc2c(nc3sccn32)s1`, the inhibition was 2.8%.

`CN(CC(=O)NC1CCCCC1)S(=O)(=O)c1ccc(Br)s1`: the inhibition is 4%.

Take `Cc1nc(NC(=O)C23CCC(C)(C(=O)O2)C3(C)C)sc1C` (stereo not drawn): the inhibition was 1.8%.

For the compound `COc1ccc2nc(NC(=O)c3ccc(Br)s3)sc2c1`, the inhibition was -4.9%.

For `Cc1ccc(C)c(NC(=O)CSc2nnc(Cc3cccn3C)n2-c2ccc(F)cc2)c1`, the inhibition was 7.2%.

Take `Cc1nc(SC(C)C)[nH]c(=O)c1Cc1ccccc1`: the inhibition is 5.4%.

For `CCOC(=O)C1CCN(C(=O)C2CCN(S(=O)(=O)CC)CC2)CC1`, the inhibition is 0.3%.

Turning to `c1ccc(CCc2nc(-c3ccncc3)no2)cc1`, the inhibition was 6.7%.

Take `COC(CCN(C)C)(c1ccccc1)c1ccccc1`: the inhibition is 9.3%.

In the case of `CCOc1ccc(C(=O)Nc2cc(OC)ccc2OC)cc1`, the inhibition is -1.4%.

As for `COc1ccc(CN2CC(C(=O)NCCN3CCN(c4ccccc4F)CC3)CC2=O)cc1` (stereo not drawn), the inhibition was -0.3%.

In the case of `O=C(Nc1ccc(S(=O)(=O)N2CCCC2)cc1Cl)C1=COCCO1`, the inhibition is -4.1%.

On to `CCOC(=O)C1CCN(C(=O)Cn2cc(C#N)c3ccccc32)CC1`, for which the inhibition was 4.3%.

With `Cc1ccn2cc(C(=O)NC3CCN(Cc4ccccc4)CC3)nc2c1`, the inhibition is 4.5%.

For the compound `O=C(COC(=O)c1ccc2c(c1)OCCO2)NCc1ccccc1`, the inhibition is 5.2%.

Turning to `CC(=O)Nc1cccc(NC(=O)c2c(-c3ccccc3)noc2C)c1`, the inhibition is -5.3%.

As for `CCCc1nc2ccccc2c(=O)n1NC(=O)c1c(O)c2ccccc2[nH]c1=O`, the inhibition is 7.9%.

Consider `CCOC(=O)CN1C(=O)C(O)(CC(=O)c2ccccn2)c2ccccc21` (stereo not drawn), for which the inhibition was 10.4%.

As to `CC(=O)Oc1ccc(C(=O)Nc2nccs2)cc1`, the inhibition was -2.3%.

With `CC1(C)Cc2cccc(OCC(=O)Nc3nccs3)c2O1`, the inhibition was 9.4%.

`CCN(Cc1ccncc1)C(=O)c1cccc(S(=O)(=O)N2CCOCC2)c1`: the inhibition was -8.8%.

Consider `COc1cc2[nH]c(=S)n(Cc3ccc(C)o3)c(=O)c2cc1OC`, for which the inhibition was 1.2%.

Consider `CC(C)Cc1ccc(S(=O)(=O)N2CCN(C(=O)c3ccco3)CC2)cc1`, for which the inhibition is 7%.

`CN(CCc1ccccn1)S(=O)(=O)c1ccc2c3c(cccc13)C(=O)N2`: the inhibition is 4.5%.

As to `COc1cc2[nH]c(=S)n(CCN3CCCCC3C)c(=O)c2cc1OC` (stereo not drawn), the inhibition is -5%.

Take `CCCOc1ccc(Cn2c(O)cc(=O)[nH]c2=O)cc1`: the inhibition is 7.5%.

As for `Cc1nc(N2CCN(c3ncccn3)CC2)c2oc3ccccc3c2n1`, the inhibition was 8.8%.

Turning to `CC(C)C(C(=O)NC1CCCCC1)N(CC1CCCO1)C(=O)CNS(=O)(=O)c1ccc(F)cc1` (stereo not drawn), the inhibition was 4.8%.

For the compound `Cn1cccc1C(=O)NC(=O)COC(=O)Cc1coc2ccc3ccccc3c12`, the inhibition is 5.5%.

For `COCCCNC(=O)c1ccc(CNS(=O)(=O)c2ccc(NC(C)=O)cc2)cc1`, the inhibition was -2.5%.

Take `COc1ccc(N=Cc2c(O)[nH]c3ccccc23)cc1OC`: the inhibition was 9.6%.

Turning to `Cc1cc2ccccc2n2c(SCC(=O)N3CCN(C(=O)c4ccco4)CC3)nnc12`, the inhibition was 8.5%.

With `Cc1cc(/C=N/n2cnnc2)c(C)n1-c1cccc(C(=O)O)c1`, the inhibition was 7.1%.

For the compound `O/N=C(\c1ccc2c(c1)OCCO2)C1CCCCC1`, the inhibition is -0.4%.

Take `O=S(=O)(NCc1ccc2c(c1)OCO2)c1cccc2nsnc12`: the inhibition is 5.1%.

On to `COc1ccccc1N1CCN(C(=O)c2cn(-c3ccccc3)nc2-c2cccnc2)CC1`, for which the inhibition was -9.3%.

As for `COc1cccc(N2CC(C(=O)Nc3c(C)cccc3C)CC2=O)c1` (stereo not drawn), the inhibition is 4.7%.

With `Cc1nc2ccc(S(=O)(=O)NCC(=O)NCCN3CCCCC3C)cc2s1` (stereo not drawn), the inhibition was -5.1%.

On to `COc1ccccc1Cn1c(=S)[nH]c2cc(C(=O)N3CCN(C)CC3)ccc2c1=O`, for which the inhibition is 4.3%.

Consider `CCOc1nc(-c2ccc(OC)cc2)ccc1-c1noc(-c2cc(OC)c(OC)c(OC)c2)n1`, for which the inhibition was -0.3%.

In the case of `O=C(CN1CCN(C2CCCCC2)CC1)Nc1ccccc1N1CCCCC1`, the inhibition was 1.9%.

On to `CC(C)N(C(=O)Cn1c(SCC(=O)N2CCN(c3ccccc3)CC2)nc2ccccc21)C(C)C`, for which the inhibition was 7.5%.

With `CCOCC(=O)Nc1cc(OC)c(Cl)cc1OC`, the inhibition is 5.6%.

Turning to `O=c1c2ccccc2[nH]c(=S)n1CCN1CCC(=C(c2ccc(F)cc2)c2ccc(F)cc2)CC1`, the inhibition is -4.7%.
